Laboratory results: PubChem BioAssay (Tox21)
Results filed as inconclusive are left out. The source made the active and inactive calls. Unless noted, calls follow the shape of the full dose curve.

How the values were obtained:
[1] = biological target: Gonadotropin-releasing hormone receptor (Homo sapiens) (UniProt P30968); assay: Human gonadotropin-releasing hormone receptor (GnRHR) small molecule agonists, calcium flux assay in GnRHR-HEK293 cells (AID 1920063); also: nearly all actives have a fitted effect of over 35% in size
Outline: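 Cells: HEK293 stably expressing human GnRHR. Steps: overnight (18 h) culture, 1 h calcium dye loading at 37 C, compound addition, kinetic fluorescence read at 480/540 nm. Each compound tested at 15 concentrations in triplicate.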

[2] = biological target: KiSS-1 receptor (Homo sapiens) (UniProt Q969F8); assay: Human kisspeptin (KISS1R) small molecule agonists, calcium flux assay in KISS1R-HEK293 cells (AID 1920064; active = well fitted activation curve with a large enough effect in the repeat runs)
Outline: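 Cells plated and incubated 18 h; dye added, 1 h at 37 C; compounds in DMSO pinned in; signal read at 480/540 nm every second for 3 min. Each compound tested at 15 concentrations in triplicate.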

[3] = G protein-coupled receptor (GPCR) small molecule agonists, calcium flux assay: HEK293 wild type cell line counter screen (AID 1920065)
Outline: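 Counter-screen of the Tox21 10K library for non-specific calcium release: dye-loaded cells received compounds in DMSO and were monitored by kinetic fluorescence (480/540 nm, 3 min). Fifteen concentrations, run in triplicate.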

[4] = p53 small molecule agonists, cell-based qHTS assay with human liver microsomes (AID 1963577);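 also: p53 response element beta-lactamase reporter cells with liver microsomes plus NADPH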
Outline: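 16 h, 37 C exposure of p53RE-bla cells to compounds with human liver microsomes and NADPH (0.5 mg/mL final each); detection via LiveBLAzer mixture, 2 h dark at room temperature.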

[5] = p53 small molecule agonists, cell-based qHTS assay with rat liver microsomes (AID 1963578)
Outline: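 With rat liver microsomes and NADPH present (0.5 mg/mL final each), p53RE-bla cells are treated with compound for 16 h at 37 C. LiveBLAzer detection mixture is then applied for 2 h at room temperature in the dark.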

[6] = p53 small molecule agonists, cell-based qHTS assay with human liver microsomes: qHTS cell viability counter screen (AID 1963579); also: nearly all actives have a fitted effect of over 45% in size
Outline: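 In this multiplexed counter screen, the reporter plates were subsequently treated with CellTiter-Glo so that cell viability, reflected by luminescence, could be recorded for p53RE-bla cells dosed 16 h with compounds under microsomal activation (HLM and NADPH).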

[7] = p53 small molecule agonists, cell-based qHTS assay: qHTS cell viability counter screen (AID 1963581); also: nearly all actives have a fitted effect of over 45% in size
Outline: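 Cells: HCT-116 with p53 response element-driven beta-lactamase. Treatment: 16 h, 37 C, compounds in DMSO. Read: CellTiter-Glo luminescence after 30 min RT.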

[8] = biological target: 5-hydroxytryptamine receptor 2A (Homo sapiens) (UniProt P28223); assay: 5-hydroxytryptamine receptor 2A (HTR2A) small molecule antagonists, cell-based qHTS assay (AID 1963586); also: nearly all actives have a fitted effect of over 45% in size
Outline: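 Antagonist-mode intracellular calcium assay: DOI (4 nM) added after 5 min compound pre-incubation at room temperature to dye-loaded HTR2A-CHO cells. Fluorescence followed for 3 min, sampled every second.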

[9] = biological target: 5-hydroxytryptamine receptor 2A (Homo sapiens) (UniProt P28223); assay: 5-hydroxytryptamine receptor 2A (HTR2A) small molecule agonists, cell-based qHTS assay (AID 1963587); also: nearly all actives have a fitted effect of over 30% in size
Outline: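 HTR2A-CHO cells, plated 18 h at 37 C/5% CO2, dye-loaded 1 h at 37 C; compounds in DMSO added by pin tool (agonist mode). Intracellular calcium flux read as kinetic fluorescence on FDSS over 2 min at 1 s intervals.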

[10] = biological target: Muscarinic acetylcholine receptor M1 (Homo sapiens) (UniProt P11229); assay: Cholinergic receptor muscarinic 1 (CHRM1) small molecule antagonists, cell-based qHTS assay (AID 1963588); also: nearly all actives have a fitted effect of over 40% in size
Outline: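 CHRM1-CHO calcium-flux assay, antagonist mode. Cells were seeded 18 h, dye-loaded 1 h at 37 C and given compound for 5 min at RT, then acetylcholine was added at 50nM. FDSS fluorescence was read 3 min; 15 concentrations, three runs.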

[11] = biological target: Beta-2 adrenergic receptor (Homo sapiens) (UniProt P07550); assay: Adrenergic beta2 receptor (ADRB2) small molecule antagonists, cell-based qHTS assay (AID 1963592); also: series mostly up to about 92 µM; nearly all actives have a fitted effect of over 50% in size
Outline: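 Cells (CHO, stable ADRB2 overexpression) incubated 18-20hr at 37C; compounds added from DMSO; agonist mix (1nM isoproterenol, 100uM IBMX, 25uM Ro-20-1724) added; 0.5hr RT; d2-cAMP and anti-cAMP-cryptate added; 1hr RT; 665/615 nm read.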

[12] = biological target: D(2) dopamine receptor (Homo sapiens) (UniProt P14416); assay: Dopamine D2 receptor (DRD2) small molecule agonists, cell-based qHTS assay (AID 1963594); also: nearly all actives have a fitted effect of over 35% in size
Outline: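 HEK293 cells stably expressing DRD2 were cultured 24 h at 37 C, then given Ro20-1724 (0.1 mM final) and compounds for 10 min at room temperature. NKH477 (200nM) was then added for 30 min. cAMP was read by HTRF.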

[13] = biological target: D(2) dopamine receptor (Homo sapiens) (UniProt P14416); assay: Dopamine D2 receptor (DRD2) small molecule antagonists, cell-based qHTS assay (AID 1963595; active = well fitted inhibition curve with a large enough effect in the signal ratio in the repeat runs, with a control signal flat; the % refers to the signal ratio)
Outline: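 Cells were plated and grown for 24 h at 37 °C. Ro20-1724 (0.1 mM final) went in first, then compound for 10 min. NKH477 (200 nM) with quinpirole (12 nM) followed for 30 min at RT, then HTRF detection reagents for 1 h.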

[14] = p53 small molecule agonists, cell-based qHTS assay with rat liver microsomes: qHTS cell viability counter screen (AID 1963580); also: nearly all actives have a fitted effect of over 45% in size
Outline: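 p53RE-bla HCT-116 cells (4,000/well) rested 5 h at 37 C, then given Tox21 compounds in DMSO with rat liver microsomes (0.5 mg/mL final) plus NADPH (0.5 mg/mL final) for 16 h at 37 C. Viability read by CellTiter-Glo luminescence after 30 min at room temperature.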

[15] = p53 small molecule agonists, cell-based qHTS assay (AID 1963582; active = well fitted activation curve with a large enough effect in the signal ratio in the repeat runs, not every such curve was filed as active; the % refers to the signal ratio)
Outline: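 Quantitative HTS in p53RE-bla cells: after a 5 h settling period, compounds delivered in DMSO were left on cells for 16 h at 37 C, and reporter induction was measured as fluorescence following 2 h substrate loading.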

[16] = biological target: Muscarinic acetylcholine receptor M1 (Homo sapiens) (UniProt P11229); assay: Cholinergic receptor muscarinic 1 (CHRM1) small molecule agonists, cell-based qHTS assay (AID 1963589); also: nearly all actives have a fitted effect of over 35% in size
Outline: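 Agonist-mode qHTS in CHO cells stably carrying human muscarinic M1. Intracellular calcium is tracked by fluorescence every second after compound transfer; each compound runs at 15 concentrations in three independent runs.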

[17] = cAMP Responsive Elements (CRE) small molecule agonists, cell-based qHTS assay (AID 1963590)
Outline: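 Agonist mode qHTS in CRE-bla HEK 293T cells: compounds dosed from DMSO for 3 h at 37 C/5% CO2, followed by LiveBLAzer B/G FRET substrate for 2 h at room temperature.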

[18] = cAMP Responsive Elements (CRE) small molecule antagonists, cell-based qHTS assay (AID 1963591; active = well fitted inhibition curve with a large enough effect in the signal ratio in the repeat runs, not every such curve was filed as active; the % refers to the signal ratio)
Outline: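 Antagonist mode: test compounds are co-incubated with the adenylyl cyclase activator NKH477 (0.25 uM final) on CRE-bla HEK293T cells for 3 h at 37 °C, followed by LiveBLAzer substrate loading.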

[19] = biological target: Beta-2 adrenergic receptor (Homo sapiens) (UniProt P07550); assay: Adrenergic beta2 receptor (ADRB2) small molecule agonists, cell-based qHTS assay (AID 1963593);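 also: CHO cells stably overexpressing human ADRB2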
Outline: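 CHO cells stably over-expressing ADRB2 were plated overnight at 37C, then dosed with compounds plus a stimulation mix containing 100uM IBMX and 25uM Ro-20-1724 for 0.5hr at room temperature. cAMP was measured by HTRF competition, 1hr.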

Measured: Potency

Sequence of Muscarinic acetylcholine receptor M1 (Homo sapiens) (P11229 whole entry, looked up): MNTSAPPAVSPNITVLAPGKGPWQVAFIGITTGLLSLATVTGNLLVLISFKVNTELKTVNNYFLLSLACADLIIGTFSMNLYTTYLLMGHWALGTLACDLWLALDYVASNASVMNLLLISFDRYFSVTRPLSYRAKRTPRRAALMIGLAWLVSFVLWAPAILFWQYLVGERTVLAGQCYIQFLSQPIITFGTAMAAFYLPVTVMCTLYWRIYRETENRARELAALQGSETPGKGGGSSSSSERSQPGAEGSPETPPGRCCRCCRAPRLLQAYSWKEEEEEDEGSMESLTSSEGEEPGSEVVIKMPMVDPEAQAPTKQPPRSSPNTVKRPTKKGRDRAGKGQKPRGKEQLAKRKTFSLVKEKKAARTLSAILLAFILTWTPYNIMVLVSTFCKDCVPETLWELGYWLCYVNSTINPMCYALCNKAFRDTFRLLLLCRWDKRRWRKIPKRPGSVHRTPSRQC
Sequence of KiSS-1 receptor (Homo sapiens) (Q969F8 whole entry, looked up): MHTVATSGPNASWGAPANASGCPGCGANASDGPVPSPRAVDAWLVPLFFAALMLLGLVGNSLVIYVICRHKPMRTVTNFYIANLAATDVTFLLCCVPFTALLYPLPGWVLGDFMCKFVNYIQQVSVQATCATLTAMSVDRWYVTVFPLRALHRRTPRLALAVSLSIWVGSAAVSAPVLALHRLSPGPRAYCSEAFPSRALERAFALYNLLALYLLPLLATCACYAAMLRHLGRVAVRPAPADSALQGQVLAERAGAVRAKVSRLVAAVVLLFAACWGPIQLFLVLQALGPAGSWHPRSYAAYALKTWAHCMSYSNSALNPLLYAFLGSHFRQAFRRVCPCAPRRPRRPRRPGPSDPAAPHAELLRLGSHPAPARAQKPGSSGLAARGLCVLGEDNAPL
Sequence of Beta-2 adrenergic receptor (Homo sapiens) (P07550 whole entry, looked up): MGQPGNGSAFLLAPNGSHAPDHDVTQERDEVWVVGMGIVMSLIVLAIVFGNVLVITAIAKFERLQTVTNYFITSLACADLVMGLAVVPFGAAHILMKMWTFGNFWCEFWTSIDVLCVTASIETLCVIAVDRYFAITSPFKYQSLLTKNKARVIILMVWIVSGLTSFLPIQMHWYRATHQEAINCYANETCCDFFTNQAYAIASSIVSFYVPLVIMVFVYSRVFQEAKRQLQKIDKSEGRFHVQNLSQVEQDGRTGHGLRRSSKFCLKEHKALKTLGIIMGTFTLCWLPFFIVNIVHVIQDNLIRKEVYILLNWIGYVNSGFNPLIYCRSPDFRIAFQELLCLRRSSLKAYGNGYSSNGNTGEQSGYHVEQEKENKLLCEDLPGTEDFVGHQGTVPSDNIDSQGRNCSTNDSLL
Sequence of Gonadotropin-releasing hormone receptor (Homo sapiens) (P30968 whole entry, looked up): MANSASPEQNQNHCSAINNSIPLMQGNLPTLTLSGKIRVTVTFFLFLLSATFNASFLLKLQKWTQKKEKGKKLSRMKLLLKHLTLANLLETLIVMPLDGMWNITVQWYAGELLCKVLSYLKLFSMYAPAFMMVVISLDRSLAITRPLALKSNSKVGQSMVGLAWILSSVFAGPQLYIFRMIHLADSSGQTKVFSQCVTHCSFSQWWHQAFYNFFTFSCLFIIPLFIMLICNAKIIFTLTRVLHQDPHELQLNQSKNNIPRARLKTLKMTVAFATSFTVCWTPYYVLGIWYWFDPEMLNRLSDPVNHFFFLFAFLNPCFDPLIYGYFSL
Sequence of D(2) dopamine receptor (Homo sapiens) (P14416 whole entry, looked up): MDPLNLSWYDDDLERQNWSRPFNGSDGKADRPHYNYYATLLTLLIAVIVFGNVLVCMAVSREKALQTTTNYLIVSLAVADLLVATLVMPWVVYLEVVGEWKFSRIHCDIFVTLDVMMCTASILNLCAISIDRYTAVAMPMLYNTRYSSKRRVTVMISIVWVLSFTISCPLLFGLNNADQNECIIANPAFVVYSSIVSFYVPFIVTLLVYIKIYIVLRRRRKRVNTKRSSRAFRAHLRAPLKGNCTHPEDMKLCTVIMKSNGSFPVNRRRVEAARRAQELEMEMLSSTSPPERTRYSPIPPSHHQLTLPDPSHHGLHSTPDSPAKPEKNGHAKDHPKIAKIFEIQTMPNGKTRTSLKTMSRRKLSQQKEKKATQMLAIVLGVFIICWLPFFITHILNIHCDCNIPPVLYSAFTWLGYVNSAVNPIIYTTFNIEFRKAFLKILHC
Sequence of 5-hydroxytryptamine receptor 2A (Homo sapiens) (P28223 whole entry, looked up): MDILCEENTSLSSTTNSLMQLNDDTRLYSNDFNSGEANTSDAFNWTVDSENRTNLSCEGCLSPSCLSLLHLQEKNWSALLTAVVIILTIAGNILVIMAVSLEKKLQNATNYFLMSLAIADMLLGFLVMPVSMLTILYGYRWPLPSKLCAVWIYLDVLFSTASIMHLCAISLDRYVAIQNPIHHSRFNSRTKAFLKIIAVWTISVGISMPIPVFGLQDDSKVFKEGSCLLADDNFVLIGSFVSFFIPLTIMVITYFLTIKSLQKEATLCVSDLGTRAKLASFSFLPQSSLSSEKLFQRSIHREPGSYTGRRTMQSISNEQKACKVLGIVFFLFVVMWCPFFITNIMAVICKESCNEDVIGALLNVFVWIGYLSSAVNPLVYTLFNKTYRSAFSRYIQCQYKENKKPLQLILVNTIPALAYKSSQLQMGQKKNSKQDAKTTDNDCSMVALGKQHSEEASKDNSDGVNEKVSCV

O=Cc1ccc(Cl)c([N+](=O)[O-])c1
inactive: [1] | [2] | [3] | [4] | [5] | [6] | [7] | [8] | [9] | [10] | [11] | [12] | [13]

CCCCCOC(=O)CCCCC
inactive: [1] | [2] | [3] | [4] | [5] | [6] | [14] | [7] | [15] | [8] | [9] | [16] | [17] | [18] | [11] | [19] | [13]

CCOc1ccc2nc3cc(N)ccc3c(N)c2c1
inactive: [1] | [2] | [3] | [4] | [5] | [6] | [14] | [7] | [8] | [9] | [10] | [16] | [11] | [12] | [13]

COc1cc(C)nc(-n2nc(C)cc2OC)n1
inactive: [1] | [2] | [3] | [4] | [5] | [6] | [14] | [7] | [8] | [9] | [10] | [16] | [17] | [18] | [11] | [13]

C[C@H](CS)C(=O)N1CCC[C@H]1C(=O)O
inactive: [1] | [2] | [3] | [4] | [5] | [6] | [14] | [7] | [15] | [17] | [18] | [11] | [19] | [12] | [13]

O=S(=O)(O)c1cc(S(=O)(=O)O)c2c(N=Nc3ccccc3)c(O)ccc2c1
inactive: [1] | [2] | [3] | [4] | [5] | [14] | [7] | [15] | [8] | [9] | [10] | [16] | [17] | [18] | [19]

CC1=C(C/C=C(\C)CCC[C@H](C)CCC[C@H](C)CCCC(C)C)C(=O)c2ccccc2C1=O
inactive: [1] | [2] | [3] | [6] | [14] | [7] | [15] | [8] | [9] | [10] | [16] | [17] | [18] | [11] | [12] | [13]

CCN(CC)c1ccc(C(=C2C=CC(=[N+](CC)CC)C=C2)c2cc(S(=O)(=O)O)ccc2S(=O)(=O)[O-])cc1
inactive: [1] | [2] | [3] | [4] | [15] | [8] | [9] | [10] | [16] | [17] | [18]
